An excerpt weighted towards active compounds, which were near 3.8% of everything screened.
TrxR1 inh – qHTS Assay for Inhibitors of Mammalian Selenoprotein Thioredoxin Reductase 1 (TrxR1): qHTS; 390,000 tested, 1% active; recombinant rTrxR1, NADPH fluorescence consumption, selenite substrate; Potency, µM (titrated, usually from 114 µM), inactives show top-dose activity change, negative = inhibition, actives largely listed as inhibitors; AID 588453, 2011; further: nearly all actives have a fitted effect of over 65% in size
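Rat TrxR1 (90 nM in the dispensed reagent) was pre-reduced with 400 uM NADPH for 5 min at room temperature, then incubated with compound for 15 min. After 400 uM selenite was added, NADPH fluorescence (Ex 340/Em 450 nm) was followed for 8 min.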
GCN5L2 inh – qHTS Assay for Inhibitors of GCN5L2. Histone acetyltransferase KAT2A (Homo sapiens), Q92830. 390,000 tested, 0.21% active. GCN5L2 HAT assay, ThioGlo1 CoA-SH fluorescence. Potency, µM (titrated, usually from 58.9 µM), for the others: at the top dose activity change, negative = inhibition, usual class: inhibitors
Target sequence (Q92830 whole entry, looked up): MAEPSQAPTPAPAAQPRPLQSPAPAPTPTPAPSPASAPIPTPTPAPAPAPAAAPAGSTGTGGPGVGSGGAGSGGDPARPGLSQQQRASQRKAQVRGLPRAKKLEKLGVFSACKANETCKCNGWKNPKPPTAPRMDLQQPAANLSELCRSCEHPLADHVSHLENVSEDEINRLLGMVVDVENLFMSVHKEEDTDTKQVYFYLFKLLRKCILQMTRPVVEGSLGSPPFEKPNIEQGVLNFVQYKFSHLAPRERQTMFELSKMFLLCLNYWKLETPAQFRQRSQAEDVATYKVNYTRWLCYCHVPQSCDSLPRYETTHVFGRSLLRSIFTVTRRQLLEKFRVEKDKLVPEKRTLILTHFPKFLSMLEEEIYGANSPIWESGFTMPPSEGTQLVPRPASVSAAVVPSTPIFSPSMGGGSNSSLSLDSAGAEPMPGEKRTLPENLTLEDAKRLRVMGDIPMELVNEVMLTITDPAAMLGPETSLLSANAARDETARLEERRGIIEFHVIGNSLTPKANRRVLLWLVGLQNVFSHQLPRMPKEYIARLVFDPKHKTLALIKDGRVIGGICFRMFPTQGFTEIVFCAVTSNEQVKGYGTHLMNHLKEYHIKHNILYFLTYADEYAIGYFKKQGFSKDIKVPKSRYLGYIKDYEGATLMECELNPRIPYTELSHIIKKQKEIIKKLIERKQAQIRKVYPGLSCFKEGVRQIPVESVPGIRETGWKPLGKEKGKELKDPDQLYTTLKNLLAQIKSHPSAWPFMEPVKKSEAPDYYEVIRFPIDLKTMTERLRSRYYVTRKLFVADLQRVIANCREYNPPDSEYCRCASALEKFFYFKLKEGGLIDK
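Free CoA generated was detected with ThioGlo1 (50uM) fluorescence at Ex340nm/Em540nm, read immediately and after 20 min at room temperature. Enzyme, 20 nM in HEPES pH 7.5 buffer, saw compounds 15 min before adding 75uM H3(1-25) peptide and 70uM acetyl-CoA.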
VDR inh – Inhibitors of the vitamin D receptor (VDR): qHTS; Vitamin D3 receptor (Homo sapiens), P11473; VDR-SRC2-3 peptide fluorescence polarization, 2 h; Potency, µM, inactives show max response, negative = inhibition, hits mostly inhibitors; 400,000 tested, 0.93% active; AID 504847, 2011
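Inhibition of the VDR/SRC2-3 peptide interaction is quantified by fluorescence polarization. Compounds (23 nl, pintool) incubate with the reagents for 2 hours at ambient room temperature.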
TrxR1 substrate – qHTS Assay for Substrates of Mammalian Selenoprotein Thioredoxin Reductase 1 (TrxR1): qHTS; purified TrxR1 substrate turnover, NADPH consumption readout; AID 588456, 2011; 390,000 tested, 0.01% active; Potency, µM (titrated, usually from 114 µM), for the others: at the highest dose activity change, negative = substrate turnover; further: nearly all actives have a fitted effect of over 50% in size
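Rat TrxR1, dispensed at 90 nM, was prereduced with 400 uM NADPH (final) for 5 min at ~22 deg C, then incubated with compound 15 min before 400 uM selenite. A first-read NADPH fluorescence drop versus no-compound background flagged substrates.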
GLS inhibitor – qHTS for Inhibitors of Glutaminase (GLS) | Glutaminase kidney isoform, mitochondrial (Homo sapiens), O94925 | 410,000 tested, 0.21% active | AID 624170, 2012 | GLS enzymatic activity, qHTS titration | Potency, µM (series often up to 45.5 µM), for inactives: at the top dose activity change, negative = inhibition, usual class: inhibitors
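Glutamate formation by hKGA was monitored fluorometrically using coupled glutamate oxidase, HRP and Amplex Red. Substrate was added as 1 mM L-glutamine solution; incubation was 30 min at RT after an initial read.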
Sfp PPTase inh – qHTS Assay for Inhibitors of Bacillus subtilis Sfp phosphopantetheinyl transferase (PPTase); 4'-phosphopantetheinyl transferase ffp (Bacillus subtilis), Q9F4F7; Biochemical Sfp PPTase activity, qHTS; Potency, µM, for inactives: largest response in the series, negative = inhibition, most hits filed as inhibitors; 310,000 tested, 3.5% active; AID 1490, 2009;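 further: the enzyme is Sfp with the accession as filed and its product quenches rhodamine fluorescence; 0% = enzyme reaction without inhibitor and -100% = no enzyme wells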
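Step 1, compound plus 15 nM Sfp-PPTase, 15 min, room temperature. Step 2, add rhodamine-CoA (5 uM) and BHQ-2-YbbR (12.5 uM). Step 3, read 525/598 nm fluorescence at 0 and 30 min.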
* marks the source's active call; other numbers are inactive results; ? = inconclusive; . = no result shown; ! = not confirmed by another sample; [ ] = remark or other dose. The call rests on the fitted dose curve; in most records, active means well fitted curve in the direction sought with a large enough effect; inconclusive means small, poorly fitted or top-dose-only effect, or another doubt; inactive means no such curve, though single readings can be large; an effect the other way counts as inactive or inconclusive. Unless noted, on the % scale 0 is the no-effect control and ±100 the full control effect; potency means the concentration at half of the fitted maximal effect.

SMILES	TrxR1 inh	GCN5L2 inh	VDR inh	TrxR1 substrate	GLS inhibitor	Sfp PPTase inh
CC(=O)[O][Hg][c]1ccccc1	.	?	1.8µM*	.	?	0.18µM*
CCOC(=O)c1c(NC(=O)c2c(N)n(CCCOC)c3nc4ccccc4nc23)sc2c1CCCC2	26%	0%	-1%	11%	-10%	56µM*
COc1ccc(C2SCC(=O)Nc3c2c(C)nn3-c2ccccc2)cc1 (configuration not stated)	6%[57.1 µM]	-4%	-13%	-8%[57.1 µM]	-2%	3%
Fc1cccc(CN2CCN(c3ccc(Cl)cc3)CC2)c1	16%[57.1 µM]	?	-25%	8%[57.1 µM]	-6%	3%
Cc1cc(C)cc(-n2c(C)cc(/C=C3\C(=O)NC(=O)N(C)C3=O)c2C)c1	-13%	-3%	-5%	-10%	3%	-1%
CCCCCCC[n+]1ccc(-c2cc[n+](CCCCCCC)cc2)cc1	-9%	-9%	-14%	-4%	8%	-17%
COc1ccccc1C=C1C(=O)NC(=S)NC1=O	?	.	45µM*	8%	-28%	.
COC(=O)C1=C(c2c(C)noc2C)C[C@@H]2CC[C@H]1N2C(=O)N1CCC(C)CC1	13%	0%	-17%	5%	0%	.
Cc1cc(C)cc(N2C(=O)NC(=O)/C(=C\c3cccn3-c3ccc(Cl)cc3)C2=O)c1	?	18%	-1%	-10%	8%	-1%
C/C(N)=C(/C#N)C(=O)CSc1nc2cc(Cl)ccc2c(=O)n1-c1ccc(C)cc1	-7%[57.1 µM]	-8%	-5%	8%[57.1 µM]	-5%	?
COC(=O)C1=C(c2ccc(OCc3ccccc3)cc2)C[C@@H]2CC[C@H]1N2C(=O)NCCCCc1ccccc1	.	.	.	.	-1%	.
CCC(=NCc1cc(OC)cc(OC)c1)c1c(O)n(C)c(=O)n(C)c1=O	6%	-5%	1%	-3%[57.1 µM]	5%	50µM*
COc1ccc(/C=C/C=C2C(=O)NC(=S)NC2=O)cc1	7.1µM*	.	?	-6%	2%	.
COc1ccc(N=Cc2c(O)n(C)c(=O)n(C)c2=O)cc1	15%	-6%	-3%	2%	0%	13%
COc1ccc(CNc2oc(-c3cccc4ccccc34)nc2P(=O)(OC)OC)cc1	119%	-18%	?	316%[57.1 µM]	-1%	50µM*
COC1=C(C)C(=O)C2=C(C1=O)C(CO)N1C(C#N)C3CC4C(C1C2N1CCOC41)N3C (configuration not stated)	5%[11.4 µM]	.	-13%	7%[57.1 µM]	-11%	.
CN1C(=O)/C(=C\N2CCc3ccccc32)C(=O)NC1=S	-60%	0%	-1%	-7%	8%	35µM*
COc1ccc(CN2CCCC(C(=O)c3sccc3C)C2)cc1O (configuration not stated)	26%	-2%	-3%	2%	22%	14%
CCCCc1cc(=O)oc2c3c(cc(OCC(=O)N4CCC[C@H]4C(=O)O)c12)OC(C)(C)CC3	-13%	-3%	-7%	454%	-6%	8%
O=[N+]([O-])c1ccccc1CCl	45µM*	-14%	-6%	9%	6%	.
CCOc1ccc(CC2C(=O)NC(=O)N(c3ccc(CC)cc3)C2=O)cc1 (configuration not stated)	-1%	-3%	?	-2%	3%	56µM*
CCN1C(=O)C(=C/C=C/c2ccco2)C(=O)N(CC)C1=S	4.5µM*	-8%	85%	-1%	7.1µM*	40µM*
Cc1cc(/C=C2/C(=O)NC(=O)N(Cc3ccco3)C2=O)c(C)n1-c1ccccc1	-43%	-17%	-5%	-21%[57.1 µM]	3%	-22%
C/C(=C(/CCOC(=O)C(C)C)SS/C(CCOC(=O)C(C)C)=C(\C)N(C=O)Cc1cnc(C)nc1N)N(C=O)Cc1cnc(C)nc1N	.	-1%	16µM*	.	0%	-17%
O=C(O)c1cc(O)c(O)c(O)c1	.	?	50µM*!	.	10µM*	8.9µM*!
SMILES	TrxR1 inh	GCN5L2 inh	VDR inh	TrxR1 substrate	GLS inhibitor	Sfp PPTase inh
C=CCN1CC[C@]23c4c5ccc(O)c4O[C@@H]2/C(=N/N=C2\CC[C@@]4(O)C6Cc7ccc(O)c8c7[C@@]4(CCN6CC=C)[C@@H]2O8)CC[C@@]3(O)C1C5	20µM*	-2%	1%	17%[57.1 µM]	.	.
COc1ccc(/C=C2/C(=O)NC(=O)N(C3CCCCC3)C2=O)cc1CSc1ccccn1	.	?	.	.	.	56µM*
CN1C(=O)/C(=C/c2cccn2-c2ccc3ccccc3c2)C(=O)NC1=S	?	-28%	45µM*	-7%	1%	56µM*
CC(=O)C(Sc1ncnc2c1nnn2-c1ccc(F)cc1)C(=O)N(C)C (configuration not stated)	?	-12%	50µM*	-7%	-9%	10µM*
CN1C[C@H](C(=O)N[C@@]2(C)O[C@@]3(O)C4CCCN4C(=O)C(Cc4ccccc4)N3C2=O)C[C@H]2c3cccc4[nH]cc(c34)C[C@H]21 (some centres not stated)	.	-13%	-1%	.	.	8%
CC(C)=CCCC1(C)C=Cc2c(O)c3c(c(CC=C(C)C)c2O1)OC12C(=CC4CC1C(C)(C)OC2(C/C=C(/C)C(=O)O)C4O)C3=O (configuration not stated)	.	13µM*	2.8µM*	.	.	50µM*
O=[N+]([O-])c1ccc(F)c([N+](=O)[O-])c1	.	-11%	-2%	.	5%	15%
CCOc1cc(C=C2C(=O)NC(=S)NC2=O)ccc1O	-78%[57.1 µM]	.	?	-1%[2.29 µM]	3%	.
CC(=O)N1CCC2(CC1)CC(=O)c1cc(OCC(=O)N3CCC4(CC3)OCCO4)ccc1O2	17%	-10%	-6%	160%	-3%	-21%
CC(Cc1ccccc1)NC(N)=O (configuration not stated)	4%	-8%	0%	-3%	-17%	15%
O=c1[nH]c(=S)[nH]c(O)c1/C=C1/C=c2ccccc2=N1	20µM*	?	-20%	-3%	1%	-19%
CN1C(=O)C(=Cc2ccc(N3CCOCC3)c([N+](=O)[O-])c2)C(=O)N(C)C1=O	.	-2%	.	.	.	22µM*
Nc1ccc(C2(c3ccc(N)cc3)CCCCC2)cc1	5%[57.1 µM]	-9%	-2%	5%[57.1 µM]	12%	1%
Cc1nn(Cc2ccccc2)c(C)c1C(=O)NCc1ccccc1	27%[57.1 µM]	-13%	-10%	-4%[57.1 µM]	-3%	15%
CCOP1(=O)C=C(Sc2ccc([N+](=O)[O-])cc2[N+](=O)[O-])C(C)(C)O1 (configuration not stated)	14µM*	.	-15%	-16%	-8%	.
